Assay results published in PubChem BioAssay AID1878 (Sanford-Burnham Center for Chemical Genomics, 2009).
About 200 (20%) of roughly 1,000 compounds were called active. Cut-off read from the data, not from the text of the source: active = inhibition above about 55%; inactive = the rest. The list is a sample of the results. Entries with a potency or affinity are not part of this list.

Target: Dual specificity protein phosphatase 3 (Homo sapiens) (UniProt P51452)
Assay: VHR1 phosphatase inhibitors, biochemical (AID 1878)
Settings: recombinant VHR phosphatase, fluorogenic substrate; at 13.3 µM; hits give high values

Sequence of Dual specificity protein phosphatase 3 (Homo sapiens) (P51452 whole entry, looked up): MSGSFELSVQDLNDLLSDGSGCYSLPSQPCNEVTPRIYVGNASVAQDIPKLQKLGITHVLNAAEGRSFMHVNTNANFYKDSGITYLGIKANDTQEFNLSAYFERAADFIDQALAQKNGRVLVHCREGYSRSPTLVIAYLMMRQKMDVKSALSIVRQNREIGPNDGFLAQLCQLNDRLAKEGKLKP

SMILES | inhibition
CSCCNC(=O)c1ccc2nc(Cc3ccccc3F)oc2c1 | -8.6% (inactive)
CCOc1ccc2nc(N3CCCC(C(=O)NCCCN4C(C)CCCC4C)C3)sc2c1 (configuration not stated) | -12.1% (inactive)
CCN(CC)c1ccc(NS(=O)(=O)c2ccc(-c3ccc(=O)[nH]n3)o2)c(C)c1 | -2.9% (inactive)
CC1CC(C)CN(CCCNC(=O)CCC(=O)N2CC(C)Oc3ccccc32)C1 (configuration not stated) | -2.6% (inactive)
CC(C)C(=O)N1CCC(n2nccc2NC(=O)CCc2ccccc2)CC1 | -2.1% (inactive)
O=C1CN(C(=O)c2ccccc2)C(c2ccccc2)c2cc(F)ccc2N1 (configuration not stated) | -4.4% (inactive)
CC(=O)N/C(=N\c1nc(C)cc(C)n1)Nc1ccc(Cl)cc1Cl | -6.7% (inactive)
CCOc1ccc(S(=O)(=O)N2CCOCC2)cc1NC(=O)CSCC(=O)Nc1cccc(C)c1 | -2.1% (inactive)
CC(C)Cn1c(=O)c2ccccc2n2c(CCC(=O)NC3CCN(Cc4ccccc4)CC3)nnc12 | 17.9% (inactive)
c1ccc(-c2nnsc2-c2ccccc2)cc1 | -7.8% (inactive)
COc1ccc(NC2CCCN(C(=O)c3oc(C)cc3C)C2)cc1OC (configuration not stated) | 1.1% (inactive)
Cc1nc2ccccc2c(=O)n1NC(=O)c1ccccc1 | -2% (inactive)
CN(C)c1ccc(NC(=O)CSc2nnc(C3CCCCC3)n2N)cc1 | -7.6% (inactive)
CN(C)c1nc(N(C)C)nc(N(C#N)Cc2ccc(Cl)cc2)n1 | 2% (inactive)
CN1CCCN(C(=O)c2cccc(Cl)c2)CC1 | -8.6% (inactive)
CN(C)c1ccc(NC(=O)Nc2ccc3c(c2)nnn3C)cc1 | 38.6% (inactive)
CN(C)N1C(N)=C(C#N)C(c2cccc(Cl)c2)C2=C1CCCC2=O (configuration not stated) | 0.6% (inactive)
Cc1c(Cl)cccc1NC(=O)c1cccc(OC(F)F)c1 | 29.2% (inactive)
CCN1CCN(C(=O)c2cc3ccc(OC)cc3[nH]2)CC1 | 10.9% (inactive)
CCOc1ccc(C(=O)N2CCN(CCc3ccccc3)CC2)cc1OCC | 1.8% (inactive)
Cn1c(=O)oc2cc(S(=O)(=O)N3CCCC(C(=O)NCc4ccc5c(c4)OCO5)C3)ccc21 (configuration not stated) | 9.1% (inactive)
CCCC(=O)Nc1ccc(S(=O)(=O)N2CCOCC2)cc1 | -5.6% (inactive)
CN(C)CCN(Cc1ccccc1)C(=O)C1CCN(c2ncnc3c2nc2n3CCCCC2)CC1 | -3.7% (inactive)

SMILES | inhibition
O=C(Cc1ccccc1)Nc1ccc(C(=O)Nc2ccc(O)cc2)cc1 | 1.2% (inactive)
Cc1ccc2nc(-c3ccncc3)cc(C(=O)Nc3ccc(OC(F)F)cc3)c2c1 | 69.1% (active)
O=C(O)C(CCCCNS(=O)(=O)c1ccc(F)cc1)NS(=O)(=O)c1ccc(F)cc1 (configuration not stated) | -6.2% (inactive)
COc1cc(/C=N/n2c(C)nc3ccccc3c2=O)ccc1O | 16.3% (inactive)
O=C(O)CSc1cc(NS(=O)(=O)c2cccc([N+](=O)[O-])c2)c2ccccc2c1O | 1.4% (inactive)
CC(O)CNc1nc2c(c(=O)n(Cc3ccc(Cl)cc3)c(=O)n2C)n1C (configuration not stated) | 27.1% (inactive)
CCN1CCN(Cc2nnc(-c3ccc(C)cc3)o2)CC1 | -3.3% (inactive)
COc1cccc(C2c3[nH]c4ccccc4c3C[C@H]3C(=O)N(CCCOC(C)C)CC(=O)N23)c1 (some centres not stated) | 10.9% (inactive)
O=C(N/N=C1/C(=O)c2cccc3cccc1c23)c1ccc(Cl)cc1 | 98.9% (active)
O=[N+]([O-])c1cccc(S(=O)(=O)N2CCN(c3ccccn3)CC2)c1 | -9.5% (inactive)
Cc1ccc(F)c(CNC(=O)C2CCC(=O)N(Cc3ccccn3)C2)c1F (configuration not stated) | 1.1% (inactive)
Cc1cc(C)cc(NS(=O)(=O)c2ccc(-c3cnc(C4CC4)o3)cc2)c1 | 13% (inactive)
CSc1ccc(NC(=O)N2CCN(c3nc4ccccc4s3)CC2)cc1 | 5% (inactive)
Cc1ccccc1C1NC(=O)c2ccccc2O1 (configuration not stated) | -14% (inactive)
CCC(=O)N1c2ccc(S(=O)(=O)NCCc3ccc(C)cc3)cc2CC1C (configuration not stated) | 7.9% (inactive)
COc1ccc(-c2cc3nc4ccccc4n3c(N)c2C#N)cc1 | 95.4% (active)
O=C(O)CCN1C(=O)/C(=C/c2cn(-c3ccccc3)nc2-c2cccs2)SC1=S | 98% (active)
Cc1c(C)c2ccc(OCC(=O)NCCCn3ccnc3)c(C)c2oc1=O | -9.5% (inactive)
Cc1cc(OCC(=O)Nc2ccc(N3CCN(C(=O)c4ccco4)CC3)cc2)cc(C)c1Cl | 94.6% (active)
Cc1ccc(NC(=O)CNC(=O)N2CC(=O)Nc3ccccc32)cc1F | 15.4% (inactive)
N=C1/C(=C\c2ccc(-c3cccc(C(=O)O)c3)o2)C(=O)N=C2SC=C(c3ccccc3)N12 | 88.1% (active)
COc1cc2cc(C(=O)Nc3ccc4c(c3)OCCO4)[nH]c2cc1OC | -3.4% (inactive)
COc1ccc(N(C(=O)CNC(=O)c2ccco2)C(C(=O)NC2CCCCC2)c2ccncc2)cc1 (configuration not stated) | -11% (inactive)

SMILES | inhibition
O=C(Nc1ccccc1Cl)c1cc2ccccc2o/c1=N\O | -1% (inactive)
COc1ccc(C2NN=C(c3ccc(C)cc3)S2)cc1 (configuration not stated) | -9.5% (inactive)
COc1cc(CNc2ccc(N3CCN(C(C)=O)CC3)cc2)ccc1OCc1ccc(F)cc1 | -8.4% (inactive)
O=C(Nc1ccc2oc(-c3cccnc3)nc2c1)c1ccc2c(c1)OCCO2 | 62.5% (active)
CN(C)c1ccc(NC(=O)CN2C3CCCC2CC(NC(=O)c2ccccc2)C3)cc1 (configuration not stated) | -12.8% (inactive)
CC1CCCCN1CCCNC(=O)C1CCN(c2nnc(-n3cccc3)s2)CC1 (configuration not stated) | -30.3% (inactive)
COc1ccc(NC2CCCN(C(=O)c3ccc(CSC)o3)C2)cc1OC (configuration not stated) | 20.5% (inactive)
CN(C(=O)CSc1cn(CC(=O)N2CCOCC2)c2ccccc12)c1ccccc1 | -6.1% (inactive)
O=C(Nc1cc([N+](=O)[O-])ccc1O)c1cccc(C(=O)Nc2cc([N+](=O)[O-])ccc2O)c1 | 98.4% (active)
Nc1nonc1-c1nc2ccccc2n1CC(=O)N/N=C/c1ccc(-c2cccc(C(=O)O)c2)o1 | 73.2% (active)
O=C(NC1CC2CCC(C1)N2Cc1ccccc1)c1ccccc1Br (configuration not stated) | -2.7% (inactive)
C=CCN(C(=O)CNC(=O)c1cccs1)C(C(=O)NC(C)(C)C)c1ccccc1 (configuration not stated) | -6% (inactive)
COc1cc(C2Nc3ccccc3NC3=C2C(=O)CC(C)(C)C3)cc(OC)c1OC (configuration not stated) | -7.9% (inactive)
O=C(Nc1cccc(-n2cnnn2)c1)c1ccc(Cl)cc1Cl | 3.8% (inactive)
COc1cc(/C=C2\SC(=O)N(Cc3ccc(F)cc3)C2=O)cc([N+](=O)[O-])c1O | 53% (active)
O=C(O)C(Cc1ccccc1)N1C(=O)/C(=C/C=C/c2ccco2)SC1=S (configuration not stated) | 71.7% (active)
CN(C)c1ccc(N2C(=NC(=O)C3CCCO3)SC3CS(=O)(=O)CC32)cc1 (configuration not stated) | 10.7% (inactive)
COc1ccc(C(CC(=O)Nc2ncccc2C)N2Cc3ccccc3C2=O)cc1 (configuration not stated) | -9.5% (inactive)
COc1cc(NC(=O)CCc2nnc3ccc(N4CCCCC4)nn23)cc(OC)c1OC | -6.5% (inactive)
CCOc1ccccc1C(=O)NC1CC2CCCC(C1)N2Cc1ccc(C)cc1 (configuration not stated) | 9.8% (inactive)
OCCC1CCCCN1CC(O)COCc1ccc(Cl)cc1 (configuration not stated) | -7.1% (inactive)
CCN(CC)CCCNC(=O)c1ccc(C)c(NC(=O)C2=C(C)OCCS2)c1 | 5.7% (inactive)
Cc1ccc(N2CCN(c3ncccc3[N+](=O)[O-])CC2)c(C)c1 | 8.1% (inactive)

SMILES | inhibition
COC(=O)c1ccnc(/C=N/O)c1 | 9.3% (inactive)
COc1ccc(NC(C)=O)cc1NC(=O)CSc1nnc(C2CCCCC2)n1N | 0.2% (inactive)
Cn1cnc(S(=O)(=O)N2CCN(c3ccc(F)cc3)CC2)c1 | -8% (inactive)
O=C(O)c1ccc(Nc2nc(-c3ccc([N+](=O)[O-])cc3)nc3ccccc23)cc1 | 97.6% (active)
CC1(C(=O)O)CCC(C(=O)NC2CCCCCC2)C1(C)C (configuration not stated) | -1.3% (inactive)
COc1ccccc1NC(=O)C1CCCN(S(=O)(=O)c2ccc3c(c2)CC(C)N3C(C)=O)C1 (configuration not stated) | 17.3% (inactive)
Cc1ccc2cc(CN(CC3CCCO3)C(=O)c3cccs3)c(=O)[nH]c2c1 (configuration not stated) | -11.2% (inactive)
CCCC(NC(=O)Cc1c(C)c2cc3c(C)c(C)oc3c(C)c2oc1=O)C(=O)N[C@@H](Cc1ccccc1)C(=O)O (some centres not stated) | 68.8% (active)
COc1cccc(-c2cc(C(=O)N3CCc4ccccc4C3)[nH]n2)c1 | 6.6% (inactive)
COc1ccc2c(c1)cc1c(=O)n(CC(=O)NC(C)CCc3ccccc3)nc(C)n12 (configuration not stated) | -4% (inactive)
COc1ccc(/C=N/N=C2/NC(=O)C(CC(=O)O)S2)cc1OCc1ccc(Cl)cc1Cl (configuration not stated) | 95.9% (active)
O=C(NC1CCCCC1)c1cc(-c2ccccc2Cl)on1 | 3.4% (inactive)
CNS(=O)(=O)c1cn(CC(=O)NCc2ccc(N(C)C)cc2)cc1S(=O)(=O)NC | 5.7% (inactive)
CCN1CCN(CCCNC(=O)CN2C(=O)c3cccnc3Oc3ccc(Cl)cc32)CC1 | 14% (inactive)
Nn1c(SCC(=O)Nc2ccccc2F)nnc1C1CCCCC1 | 18.2% (inactive)
CCN(CC)c1ccc(NC(=O)CCNS(=O)(=O)c2ccc3c(c2)CCC(=O)N3)c(C)c1 | -13.1% (inactive)
NC(=O)c1ccc(C(=O)N/N=C/c2cccc(Oc3ccccc3)c2)cc1 | -0.5% (inactive)
Cc1cc2c(cc3c(=O)n(CC(=O)NCCCN4CC(C)CC(C)C4)ncn32)s1 (configuration not stated) | -3.8% (inactive)
C/C(=N\NC(=O)C1CCCC1)c1ccc(Cl)cc1 | 3.5% (inactive)
CCN1C(=O)N(c2ccc(C(C)=O)cc2)S(=O)(=O)c2ccccc21 | -4.4% (inactive)
O=C(N/N=C/c1ccncc1)c1cccc(S(=O)(=O)Nc2ccc(Cl)cc2)c1 | 98.9% (active)
CCCN1C2CCCC1CC(NC(=O)c1ccc(C(C)(C)C)cc1)C2 (configuration not stated) | -2.3% (inactive)
CCC1CCCCN1CCCNC(=O)CN1C(=O)COc2ccc(S(=O)(=O)N3CCOCC3)cc21 (configuration not stated) | 1.2% (inactive)
